Compound activity from PubChem.
The list is not random: actives were taken first. Their share in the collection is about 8.3%.
Marburg entry inh = qHTS for inhibitors of binding or entry into cells for Marburg Virus. Marburg virus pseudotyped entry inhibition, cell reporter. Potency, µM (series often up to 37.8 µM), for the others: at the top dose activity change, negative = inhibition, actives largely listed as inhibitors. 1.8% of 300,000 active; calls by dose curve; tested in HEK293 cells; also: potency is read from the fitted curve at half-maximal effect
Lassa entry inh = qHTS for Inhibitors of binding or entry into cells for Lassa Virus. Lassa virus pseudotype entry inhibition, cell reporter. Potency, µM (highest dose often 37.9 µM), for inactives: at the highest dose activity change, negative = inhibition, hits mostly inhibitors. 1.2% of 300,000 active; calls by dose curve; tested in HEK293 cells; also: potency is read from the fitted curve at half-maximal effect; nearly all actives have a fitted effect of over 50% in size
HCV inhibitor = qHTS Assay for Inhibitors of Hepatitis C Virus (HCV); 3.4% of 340,000 active; Potency, µM (series often up to 41.8 µM), for inactives: at the top dose activity change, negative = inhibition, actives largely listed as inhibitors; Huh7.5.1 HCVcc-Cre infection, luciferase reporter, 44 h; also: potency is read from the fitted curve at half-maximal effect
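1,000 cells/well; 4 h culture; + compound; + HCVcc-Cre (~0.5 moi); 44 h; luciferase substrate, RT 15 min; read 15 sec.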
FMDV inh = High Throughput Screening for Foot and Mouth Disease Virus Antivirals | FMDV antiviral cell-based qHTS | Potency, µM (titrated, usually from 57.9 µM), inactives show top-dose activity change, negative = inhibition, hits mostly inhibitors | 1.2% of 410,000 active | AID 1159524, 2015; calls by dose curve; tested in HEK293T cells; also: read-out not given here; potency is read from the fitted curve at half-maximal effect; nearly all actives have a fitted effect of over 45% in size
FBPA Giardia inh = qHTS Assay for Inhibitors of Fructose-1,6-bisphosphate Aldolase from Giardia Lamblia. Potency, µM (doses to about 59.6 µM), for the others: at the highest dose activity, negative = inhibition, hits mostly inhibitors. purified Giardia FBPA. AID 2451, 2010. 0.71% of 290,000 active; also: potency is read from the fitted curve at half-maximal effect; nearly all actives have a fitted effect of over 55% in size
Target sequence (A8B2U2 whole entry, looked up): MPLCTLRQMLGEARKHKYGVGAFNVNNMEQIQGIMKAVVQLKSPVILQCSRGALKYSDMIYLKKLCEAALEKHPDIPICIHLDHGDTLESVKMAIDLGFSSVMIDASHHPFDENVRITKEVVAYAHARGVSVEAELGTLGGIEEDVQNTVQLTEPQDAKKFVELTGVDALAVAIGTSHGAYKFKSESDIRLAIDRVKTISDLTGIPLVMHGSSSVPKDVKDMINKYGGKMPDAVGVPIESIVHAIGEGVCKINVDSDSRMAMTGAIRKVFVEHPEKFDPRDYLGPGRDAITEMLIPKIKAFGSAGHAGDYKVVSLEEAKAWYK
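Giardia FBPA (40 nM reagent) was preincubated 10 min at RT with compound (up to 57.5 uM final), then substrate plus GAPDH/TPI/NAD/arsenate coupling system with diaphorase/resazurin was added; resorufin fluorescence (525/598 nm) was read after 20 min.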
HCMV antiviral = qHTS Assay for inhibitors of the human cytomegalovirus (HCMV); activity change, negative = inhibition, % at 57.5 µM; HFF cells, HCMV-luciferase reporter, 72 h; stronger effect = lower value; 4.5% of 410,000 active; in the data active = activity change below about -60%; inconclusive = no clear call, values can overlap the other calls; inactive = above about -39%
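Two-dose cell screen: HFF monolayers treated with compounds and infected with luciferase-expressing HCMV at 1 PFU/cell, 72 h at 37C, then lysed for luciferase measurement.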
Numbers without * were called inactive; ? = inconclusive; / = not tested or not shown; ! = not confirmed by another sample; [ ] = remark or other dose. Unless noted, calls follow the shape of the dose curve; as a rule, active = well fitted curve in the direction sought with a large enough effect; inconclusive = small, poorly fitted or top-dose-only effect, or another doubt; inactive = no such curve, though single readings can be large; an effect the other way counts as inactive or inconclusive. % is scaled to controls: 0 for no effect and ±100 for the full control effect.

SMILES | Marburg entry inh | Lassa entry inh | HCV inhibitor | FMDV inh | FBPA Giardia inh | HCMV antiviral
N#Cc1ccc2c(c1)C[C@]1(c3ccsc3)OC3=C(C(=O)OC4(CCCCC4)C3)C2O1 | / | / | / | / | 6.9%[12.9 µM] | /
CCn1c(=O)c2cc(C(=O)N(CCCOC(C)C)Cc3ccco3)sc2c2ccccc21 | -3.9%[46.1 µM] | -25.2%[46.1 µM] | / | -12.1% | / | -23.4
CCc1ccc(NC(=O)CSc2nc3ccccc3c(=O)n2CCCC(=O)N2CCCC2)cc1 | 9.2µM* | 25.9µM* | ? | 19.2% | -0.2% | -66.0*
COc1ccc(CNC(=O)/C=C/c2ccc3[nH]cc(CCN(C)C)c3c2)cc1 | 35.5µM*! | -13.6% | -17.1% | 24.3% | -4.2% | ?
C[C@H]1[C@@H](NC(=O)Nc2ccc(F)cc2)CC[C@@]23CCCN2C(=O)CCC[C@@H]13 | / | / | / | / | / | 10.5
COc1cc(OC)c(NC(=O)Nc2c(C)n(C)n(-c3ccccc3)c2=O)cc1Cl | -13.6%[46.1 µM] | -7.4%[46.1 µM] | / | -9.9% | / | -10.4
CC(OC(=O)c1cc(Br)ccc1O)C(=O)Nc1ccc(S(=O)(=O)N2CCCC2)cc1 (stereo unspecified) | ? | ? | ? | 20µM* | / | -3.4
S=C(SCc1c(Cl)cccc1Cl)N1CCSCC1 | / | / | / | / | / | 86.9
COc1ccccc1NC(=O)NC1CCCCCCC1 | 0.8%[46.1 µM] | -14.1%[46.1 µM] | -9.4% | 26.6% | / | ?
COc1ccc(OC2C=CC(C#Cc3ccc(C(C)(C)C)cc3)OC2CO)cc1 (stereo unspecified) | / | / | / | / | -12.8%[12.9 µM] | /
Cc1cccc(CNc2ncnc3ccc(-c4ccoc4)cc23)c1 | / | / | / | ? | 8.0% | 14.4
COC[C@@H](O)[C@H]1OCc2cccc(OC)c2[C@H]1C=Cc1ccccc1 | 8.0%[14.2 µM] | / | / | / | / | /
O=C(CCN1C(=O)/C(=C/C=C/c2ccccc2)SC1=S)Nc1ccccn1 | -28.9% | ? | 11.1% | -11.1% | -5.1% | -64.8*
COc1ccc(NC(=O)c2cc(Br)ccc2Cl)c([N+](=O)[O-])c1 | -9.7%[46.1 µM] | -12.8% | -3.4% | -11.3% | 2.6% | -63.4*
C/C(=N\N1CCN(Cc2ccc(Cl)cc2)CC1)c1ccc([N+](=O)[O-])cc1 | ? | -1.5%[46.1 µM] | 11.2µM* | ? | 0.0% | -24.2
COC(=O)CN1C(=O)[C@@H]2[C@H](C1=O)[C@@H]1CC(C(=O)OC)=C[C@@H](C(=O)OC)C3C1=C(C(=O)[C@@]3(C)NC(=O)c1ccccc1)[C@@H]2C (stereo partly specified) | / | / | / | / | 0.2% | /
CCC(C)Sc1ccc(-c2nc3cc(C)ccn3c2NC2CCCCC2)cc1 (stereo unspecified) | / | / | ? | ? | / | -102.5*!
O=C(ONC1=NCCCCC1)c1c(F)cccc1F | ? | -23.6% | ? | -3.3% | 8.5% | -0.9
CN(C)CCCNC(=O)/C(=C/c1ccc(-c2ccc([N+](=O)[O-])cc2)o1)NC(=O)c1ccccc1 | / | / | ? | -27.0% | 9.4% | -8.3
CCc1ccc(C(=O)OCC(=O)c2c(N)n(CC(C)C)c(=O)n(C)c2=O)cc1 | ? | ? | ? | ? | -4.6% | -64.8*
COCc1cc(=O)[nH]c(Nc2nc(C)c3cc(OC)ccc3n2)n1 | -0.9% | / | / | / | 0.9% | /
CCC1CCCCN1S(=O)(=O)c1cc(C(=O)Nc2ccc(C)c(F)c2)ccc1F (stereo unspecified) | / | ? | / | ? | / | -90.5*
Cc1ccc(-c2cc(C(=O)NCCc3ccccc3)c3c(-c4ccc(C)cc4)[nH]nc3n2)cc1 | / | 0.0%[46.1 µM] | / | 22.4% | / | 51.0
CC(C)(C)OC(=O)[C@H](Cc1ccccc1)NC(=O)c1nc[nH]c1C(=O)N[C@@H](CCCCN)C(=O)OC(C)(C)C | / | / | -11.1% | -10.4% | / | -67.9*
CC(CC(=O)N1CCN(c2cccc(Cl)c2)CC1)S(=O)(=O)c1ccc2c(c1)NC(=O)CO2 (stereo unspecified) | / | / | 6.31µM* | 2.82µM* | / | -95.0*
COc1ccc2sc3c(=O)[nH]c4ccccc4c3c2c1 | 1.6%[46.1 µM] | -1.2% | -20.8% | -21.8% | 7.5% | -82.9*
O=C(Nc1ccc2nn(-c3ccccc3)nc2c1)c1ccc(Br)o1 | ? | ? | ? | 5.2% | -15.7% | -64.8*
CC(=O)c1cccc(S(=O)(=O)NCCc2csc3nc(-c4ccc(F)cc4)nn23)c1 | / | -17.4%[46.1 µM] | / | 9.5% | / | -21.2
O=S(=O)(c1ccccc1)c1nnn2c1nc(NCc1ccccc1)c1sccc12 | / | 15.8%[46.1 µM] | / | -15.3% | / | 6.0
COc1ccc(N(Cc2ccccc2)C(=O)c2nc(S(C)(=O)=O)ncc2Cl)cc1 | 2.4%[46.1 µM] | ? | / | 17.8µM* | / | -101.3*
